Measured values: PubChem BioAssay (NCATS)
Records with an inconclusive call do not appear. The source holds several records for some structures; these can differ, active in one and inactive in another. The source made the active and inactive calls. Unless noted, calls come from the whole dose curve; as a rule, active = well fitted curve in the direction sought with a large enough effect; inconclusive = small, poorly fitted or top-dose-only effect, or another doubt; inactive = no such curve, though single readings can be large; an effect the other way counts as inactive or inconclusive.

How the values were obtained:
[1] = P-glycoprotein substrates identified in KB-3-1 adenocarcinoma cell line, qHTS therapeutic library screen (AID 1346986); note: nearly all actives have a fitted effect of over 60% in size;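 note: potency is the fitted concentration of half-maximal effect; potency is for cytotoxicity meaning loss of cell viability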
Summary of the method: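 72 h cell-killing screen, 500 cells/well, CellTiter-Glo luminescence. Paired lines KB-3-1/KB-8-5-11; P-gp dependence checked by tariquidar co-treatment and HEK-293 MDR-19 versus empty-vector cells.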

[2] = P-glycoprotein substrates identified in KB-8-5-11 adenocarcinoma cell line, qHTS therapeutic library screen (AID 1346987); note: nearly all actives have a fitted effect of over 65% in size; note: potency is the fitted concentration of half-maximal effect
Summary of the method: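 Luminescence from CellTiter-Glo, read 5 min after addition, quantified survival of KB-8-5-11 (P-gp-overexpressing) cells exposed to compounds for 72 h. AC50 was derived from concentration-response curves.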

[3] = Primary qHTS for inhibitors of nuclear receptor binding SET domain protein 2 (NSD2) in an isogenic RCH-ACV NSD2 p.E1099K mutant (9B) (AID 1645876); note: nearly all actives have a fitted effect of over 70% in size; note: potency is the fitted concentration of half-maximal effect
[4] = Primary qHTS for inhibitors of nuclear receptor binding SET domain protein 2 (NSD2) in an RCH-ACV wild type WT cells (2C) (AID 1645877); note: nearly all actives have a fitted effect of over 70% in size; note: potency is the fitted concentration of half-maximal effect
[5] = target: Glutathione peroxidase 1 (Homo sapiens) (UniProt P07203); test: Primary qHTS Assay for Inhibitors of Recombinant Selenoprotein Glutathione Peroxidase 1 (GPX1) (AID 1845191); note: nearly all actives have a fitted effect of over 65% in size; note: potency is the fitted concentration of half-maximal effect
Sequence of Glutathione peroxidase 1 (Homo sapiens) (P07203 whole entry, looked up): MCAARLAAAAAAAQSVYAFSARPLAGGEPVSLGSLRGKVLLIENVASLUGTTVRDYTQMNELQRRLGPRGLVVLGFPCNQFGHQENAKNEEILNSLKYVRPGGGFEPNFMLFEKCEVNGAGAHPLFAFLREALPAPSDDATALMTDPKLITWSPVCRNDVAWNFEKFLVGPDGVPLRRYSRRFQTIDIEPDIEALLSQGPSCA
Summary of the method: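 GPX1 10 nM, GR 100 nM, GSH 1 mM, NADPH 0.5 mM, CHP 0.5 mM (final). 30-min cpd preincubation, RT. Ex340/Em450 read t=0, t=15 min.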

[6] = qHTS drug screen for cell cycle checkpoint inhibitors in PARPi-resistant BRCA-mutant ovarian cancer cell lines. (AID 1963452; calls by dose curve; note: potency is the fitted concentration of half-maximal effect); details: PEO1/OlaR viability, CellTiter-Glo luminescence, 96 h; for Z-AUC: stronger effect = lower value
Summary of the method: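 PEO1, PEO4 and PEO1/OlaR ovarian cancer cells, 600 per well, exposed 96 h at 37C to a dilution series. Viability read by CellTiter-Glo luminescence, normalized to DMSO and empty wells; activity summarized as Z-AUC.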

[7] = target: Calcium and integrin-binding protein 1 (Homo sapiens) (UniProt Q99828); test: Primary qHTS for Identification of Calcium Integrin Binding Protein 1 (CIB1) Competitor (AID 1508620);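 note: GST tagged CIB1 binding a fluorescein labelled alphaIIb integrin peptide tracer; top concentration of the series differs between compounds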
Sequence of Calcium and integrin-binding protein 1 (Homo sapiens) (Q99828 whole entry, looked up): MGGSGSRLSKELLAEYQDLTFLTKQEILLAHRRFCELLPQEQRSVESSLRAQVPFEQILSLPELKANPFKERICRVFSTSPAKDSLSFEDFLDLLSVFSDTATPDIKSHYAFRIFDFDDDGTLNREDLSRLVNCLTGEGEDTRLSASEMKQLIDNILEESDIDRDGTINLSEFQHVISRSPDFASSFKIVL
Summary of the method: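 Fluorescence polarization competition: CIB1-GST (1 uM final) preincubated with compound 15 min at room temperature, then FITC-labeled alphaIIb peptide (100 nM final) added for another 15 min. Polarization read at Ex 480/Em 540.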

[8] = target: Phospholipid hydroperoxide glutathione peroxidase GPX4 (Homo sapiens) (UniProt P36969); test: Primary qHTS Assay for Inhibitors of Recombinant Selenoprotein Glutathione Peroxidase 4 (GPX4) (AID 1845192); details: outcome: dose series up to 50 µM unless noted; note: nearly all actives have a fitted effect of over 65% in size
Sequence of Phospholipid hydroperoxide glutathione peroxidase GPX4 (Homo sapiens) (P36969 whole entry, looked up): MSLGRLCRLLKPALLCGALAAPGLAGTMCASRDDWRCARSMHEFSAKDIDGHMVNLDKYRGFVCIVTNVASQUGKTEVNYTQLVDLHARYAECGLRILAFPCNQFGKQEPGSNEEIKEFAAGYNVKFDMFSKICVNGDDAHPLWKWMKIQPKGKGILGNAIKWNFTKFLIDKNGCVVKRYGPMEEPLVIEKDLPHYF
Summary of the method: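 qHTS, GR-coupled: GPX4 200 nM + cpd 30 min RT → GSH 1 mM, NADPH 0.5 mM, GR 100 nM → CHP 0.5 mM start; fluor 340/450 at t0 and t15 min; no-enzyme wells as control.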

[9] = measured here: PEO1 parental Z-AUC

Row | Compound | Potency [1] | Potency [2] | Potency [3] | Potency [4] | Potency [5] | Z-AUC [6] | Z-AUC [6, 9] | Z-AUC ([6]; measured here: PEO4 Z-AUC) | outcome [7] | Potency [8] | Potency [6]
1 | C[C@]1(C(=O)Nc2ccc(F)nc2)CCCN1c1nc(Nc2cc(C3CC3)[nH]n2)c2cccn2n1 | 2.06 µM (active) | 2.91 µM (active) | 1840 nM (active) | 920 nM (active) | – | – | – | – | – | – | –
2 | O=C(NOCCO)c1cc(CN2OCCCC2=O)c(F)c(F)c1Nc1ccc(I)cc1F | inactive | inactive | inactive | – | inactive | -1.18 (inactive) | -0.961 | -1.01 | – | – | –
3 | CCOC(=O)c1cc2ccc(O)cc2oc1=O | inactive | inactive | inactive | inactive | – | – | – | – | – | – | –
4 | Clc1ccc2ncc(-c3cccc(NC4CCNCC4)n3)n2c1 | 3.66 µM (active) | 16.4 µM (active) | 366 nM (active) | 259 nM (active) | inactive | – | – | – | inactive | – | –
5 | COc1cc(/C=C(\C#N)C(N)=O)cc(CSc2nc3ccccc3s2)c1O | inactive | inactive | inactive | inactive | inactive | – | – | – | – | – | –
6 | C#Cc1cccc(Nc2ncnc3cc4c(cc23)OCCOCCOCCO4)c1 | inactive | inactive | – | inactive | inactive | 0.644 (inactive) | 0.664 | 0.297 | – | inactive | –
7 | O=C1NC(=O)/C(=C\c2ccc3nccc(-c4ccncc4)c3c2)S1 | 1.16 µM (active) | 1.46 µM (active) | 326 nM (active) | 366 nM (active) | – | – | – | – | – | – | –
8 | [2H]C([2H])([2H])C(OC(=O)[C@H](C)N[P@](=O)(OC[C@H]1O[C@@H](n2ccc(=O)[nH]c2=O)[C@](C)(F)[C@@H]1O)Oc1ccccc1)C([2H])([2H])[2H] | inactive | inactive | inactive | inactive | – | – | – | – | – | – | –
9 | CN1C/C=C/CCOc2cccc(c2)-c2ccnc(n2)Nc2cccc(c2)C1 | 0.092 µM (active) | 0.231 µM (active) | 92 nM (active) | 73.1 nM (active) | – | – | -1.71 | -1.51 | – | inactive | 0.549 µM (active)
10 | Cc1cc(Nc2nc(NC(C)c3ccc(F)cc3)c(C#N)cc2F)n[nH]1 (configuration not stated) | 0.164 µM (active) | 0.731 µM (active) | 920 nM (active) | 731 nM (active) | – | – | – | – | – | – | –
11 | COc1cc(OC)c2ccc(=O)oc2c1 | inactive | inactive | inactive | inactive | 25.5 µM (active) | – | – | – | – | – | –
12 | O=C(Nc1cc(Oc2cc(F)c(NC(=O)C3(C(=O)Nc4ccc(F)cc4)CC3)cc2F)ccn1)C1CC1 | 5.17 µM (active) | 4.61 µM (active) | 2.59 µM (active) and inactive | 2.59 µM (active) and inactive | inactive | -0.419 (inactive) | 0.97 | -0.43 | – | inactive | –
13 | CN(C)CC1CCn2cc(c3ccccc32)C2=C(C(=O)NC2=O)c2cn(c3ccccc23)CCO1 (configuration not stated) | inactive | inactive | 13000 nM (active) | 16400 nM (active) | – | – | – | – | – | – | –
